This note sets out measurements from PubChem BioAssay AID741 (SRMLSC, 2007).

The experiment is described as follows: MRP-overexpressing cell chemosensitization – dose response (AID 741). The note with it: MRP-overexpressing cells, viability with/without cytotoxic drug; slope difference: measured here: slope difference tox minus reversal, stronger effect = higher value; toxicity enhancement factor: stronger effect = higher value; viability: measured here: viability series, compound alone, at 10 µM, stronger effect = lower value.

Inconclusive results are not listed. Calls of active or inactive are those of the source. Cut-off read from the data, not from the text of the source: active = toxicity enhancement factor above about 0.054; inconclusive = between about 0.00067 and that limit; inactive = weaker than that.

In the case of `COC(=O)Nc1ccc(S(=O)(=O)Nc2ccc(O)cc2)cc1`, the slope difference is -0.156, the toxicity enhancement factor is -0.0016 (inactive) and the viability was determined as 90.5%.
On the same counts, the results for `Cc1cccc2cc(CN(Cc3nnnn3C3CCCCC3)C3CCCC3)c3nnnn3c12` are 3.91, 0.117 (active) and 74.2%.
As to `CCCCCC(O)c1cccc(OCc2ccc3ccccc3n2)c1` (stereo unspecified), the slope difference was -0.009, the toxicity enhancement factor is -0.0001 (inactive) and the viability was 102%.
With `C=CCOc1nc2c(c(=O)n(C)c(=O)n2C)n1Cc1c(Cl)cccc1Cl`, the slope difference was -0.654, the toxicity enhancement factor is -0.0108 (inactive) and the viability came to 63.6%.
In the case of `CN1C(=O)C(CC(=O)Nc2ccc3c(c2)Cc2ccccc2-3)N(C)C1=O` (stereo unspecified), the slope difference is -0.0851, the toxicity enhancement factor was -0.0009 (inactive) and the viability was found to be 94.5%.
The matching figures for `CCOC(=O)/C(C#N)=C/c1cc(C)n(-c2ccc(C)cc2)c1C`: -0.0151, -0.0003 (inactive) and 63.7%.
For `CCOc1nc2c(c(=O)n(C)c(=O)n2C)n1Cc1ccccc1Cl`, the slope difference is -0.531, the toxicity enhancement factor was -0.0077 (inactive) and the viability came out at 71%.
On to `COc1ccc(N2C(N)=C(C#N)C(c3cccnc3)C3=C2CC(C)(C)CC3=O)cc1` (stereo unspecified), for which the slope difference was 2.07, the toxicity enhancement factor is 0.0615 (active) and the viability was 63%.
For `CSc1cccc(NC(=O)C2CCN(S(C)(=O)=O)CC2)c1`, the slope difference is -0.244, the toxicity enhancement factor is -0.0028 (inactive) and the viability was 94.7%.
Take `CC(C(=O)O)c1ccc(-c2ccccc2)c(F)c1` (stereo unspecified): the slope difference was -0.412, the toxicity enhancement factor was -0.0042 (inactive) and the viability stood at 89%.
The matching figures for `O=C(Cc1cccs1)N1CCC(c2nc3c(nnn3Cc3ccccc3Cl)c(=O)[nH]2)CC1`: -0.454, -0.0052 (inactive) and 82.5%.
For `N#CC1=C(N)N(c2ccccc2)C2=C(C(=O)CCC2)C1c1ccccc1` (stereo unspecified), the slope difference was 4.41, the toxicity enhancement factor is 0.144 (active) and the viability worked out at 70.1%.
Turning to `COC(=O)C(C)Sc1nnc2n(-c3cccc(C)c3)c(=O)c3c4c(sc3n12)CCCC4` (stereo unspecified), the slope difference came to 2.9, the toxicity enhancement factor was 0.061 (active) and the viability amounted to 85.9%.
In the case of `O=C(c1ccccc1)c1ccc2n1CCC2C(=O)O` (stereo unspecified), the slope difference was -0.0977, the toxicity enhancement factor was -0.001 (inactive) and the viability came to 106%.
Turning to `CCOC(=O)c1c(C)[nH]c(N=Nc2ccc(C)cc2)c1C`, the slope difference is -0.597, the toxicity enhancement factor is -0.006 (inactive) and the viability was determined as 98.7%.
On the same counts, the results for `CCCn1c(=O)[nH]c(=O)c2[nH]cnc21` are -0.568, -0.0054 (inactive) and 101%.
Turning to `COc1ccc(C)cc1-n1c(N)c(C#N)c(C#N)c1-c1ccc(OC)c(OC)c1OC`, the slope difference was determined as 2.33, the toxicity enhancement factor was 0.077 (active) and the viability was 61.5%.
On to `COc1ccc(/C=C/C(=O)Nc2ccccc2C(=O)O)cc1OC`, for which the slope difference is -1.07, the toxicity enhancement factor is -0.0098 (inactive) and the viability is 95.7%.
On to `Cc1ccc(/C=N/Nc2ncc(Cl)cc2Cl)s1`, for which the slope difference was -0.555, the toxicity enhancement factor was -0.0071 (inactive) and the viability was 70.4%.
On the same counts, the results for `CCCCSc1nnc2n(CCc3ccccc3)c(=O)c3c4c(sc3n12)COC(C)(C)C4` are 5.29, 0.189 (active) and 84.4%.
The matching figures for `CN1C(C(=O)Nc2ccccn2)=C(O)c2ccccc2S1(=O)=O`: -0.409, -0.0045 (inactive) and 92.3%.
The matching figures for `O=C(CSc1nnnn1-c1ccccc1)N1CCc2ccccc21`: -1.04, -0.0102 (inactive) and 85.8%.
On to `COc1ccc2cc([C@H](C)C(=O)O)ccc2c1`, for which the slope difference is -0.665, the toxicity enhancement factor was -0.0066 (inactive) and the viability turned out to be 96.6%.
Turning to `CCOC(=O)c1sc(NC(=O)CSc2nnc(-c3ccco3)n2CC)c(C(=O)OCC)c1C`, the slope difference came to 3.89, the toxicity enhancement factor was 0.364 (active) and the viability was 54.8%.
On the same counts, the results for `CCn1c(N)c(C(=O)N2CCOCC2)sc1=S` are -0.557, -0.0052 (inactive) and 101%.
The matching figures for `COc1ccc(Cl)cc1C(=O)Nc1ccccc1N1CCN(C(=O)C(C)C)CC1`: -0.352, -0.0048 (inactive) and 75.7%.
On the same counts, the results for `CCOC(=O)N1CCC(Nc2c(Nc3cccc(CC)c3)c(=O)c2=O)CC1` are 5.23, 0.268 (active) and 73.6%.
Turning to `CC1CN(c2nc3ccccn3c(=O)c2/C=C(\C#N)S(=O)(=O)c2ccccc2)CC(C)O1` (stereo unspecified), the slope difference was 3.36, the toxicity enhancement factor is 0.0581 (active) and the viability came to 93.3%.
On the same counts, the results for `COc1ccccc1Nc1nc(N)nc(CN2CCOCC2)n1` are -0.589, -0.0058 (inactive) and 98.2%.
The matching figures for `c1ccc(N2CCN(c3ccccc3)C2c2ccncc2)cc1`: 3.19, 0.0739 (active) and 82.9%.
On the same counts, the results for `CCOc1ccccc1Nc1nc(N)nc(CN(C)C2CCCCC2)n1` are -0.105, -0.0012 (inactive) and 92.2%.
`Cc1nc(N2CCN(C)CC2)c2sc(=S)n(-c3ccccc3)c2n1`: the slope difference amounted to 2.3, the toxicity enhancement factor was 0.0596 (active) and the viability is 64%.
For `O=C(NCCCn1ccnc1)c1sc2cccc(F)c2c1Cl`, the slope difference is -0.0975, the toxicity enhancement factor was -0.001 (inactive) and the viability is 96.9%.
The matching figures for `COc1ccc(C(c2nnnn2C(C)(C)C)N2CCN(c3nc4ccccc4s3)CC2)cc1OC` (stereo unspecified): -1.39, -0.0199 (inactive) and 71.9%.
Regarding `Cc1ccc(-c2nc3ncccn3c2NC2CCCCC2)o1`, the slope difference amounted to 2.81, the toxicity enhancement factor was 0.0632 (active) and the viability was 79.5%.
On the same counts, the results for `CCc1cccc2c3c([nH]c12)C(CC)(CC(=O)O)OCC3` (stereo unspecified) are -0.174, -0.0019 (inactive) and 92.5%.
Consider `COc1ccc(NC(=O)C2C3C=CC(C3)C2C(=O)NCc2ccccn2)c(OC)c1` (stereo unspecified), for which the slope difference was -1.73, the toxicity enhancement factor is -0.0167 (inactive) and the viability was 88.7%.
